Experimental data published in PubChem BioAssay AID1445 (SRMLSC, 2008).
Hit rate of the full screen: of about 220,000 compounds, about 910 (0.41%) were called active. Only a selection was taken, and actives are over-represented in it overall. Results with a measured potency or affinity are listed apart. A number with no mark means an inactive call.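 The calls were made as follows: active = primary inhibition above the hit cutoff, then over 50% inhibition at one or more dose response concentrations (cut at about 23% in these data, passing the limit was not always enough); inconclusive = conflicting primary data, or primary hits not chosen for dose response; inactive = low primary inhibition, or under 50% at every dose.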

Biological target: Aminopeptidase N (Plasmodium falciparum (isolate 3D7)) (UniProt O96935)
Sequence (O96935 whole entry, looked up): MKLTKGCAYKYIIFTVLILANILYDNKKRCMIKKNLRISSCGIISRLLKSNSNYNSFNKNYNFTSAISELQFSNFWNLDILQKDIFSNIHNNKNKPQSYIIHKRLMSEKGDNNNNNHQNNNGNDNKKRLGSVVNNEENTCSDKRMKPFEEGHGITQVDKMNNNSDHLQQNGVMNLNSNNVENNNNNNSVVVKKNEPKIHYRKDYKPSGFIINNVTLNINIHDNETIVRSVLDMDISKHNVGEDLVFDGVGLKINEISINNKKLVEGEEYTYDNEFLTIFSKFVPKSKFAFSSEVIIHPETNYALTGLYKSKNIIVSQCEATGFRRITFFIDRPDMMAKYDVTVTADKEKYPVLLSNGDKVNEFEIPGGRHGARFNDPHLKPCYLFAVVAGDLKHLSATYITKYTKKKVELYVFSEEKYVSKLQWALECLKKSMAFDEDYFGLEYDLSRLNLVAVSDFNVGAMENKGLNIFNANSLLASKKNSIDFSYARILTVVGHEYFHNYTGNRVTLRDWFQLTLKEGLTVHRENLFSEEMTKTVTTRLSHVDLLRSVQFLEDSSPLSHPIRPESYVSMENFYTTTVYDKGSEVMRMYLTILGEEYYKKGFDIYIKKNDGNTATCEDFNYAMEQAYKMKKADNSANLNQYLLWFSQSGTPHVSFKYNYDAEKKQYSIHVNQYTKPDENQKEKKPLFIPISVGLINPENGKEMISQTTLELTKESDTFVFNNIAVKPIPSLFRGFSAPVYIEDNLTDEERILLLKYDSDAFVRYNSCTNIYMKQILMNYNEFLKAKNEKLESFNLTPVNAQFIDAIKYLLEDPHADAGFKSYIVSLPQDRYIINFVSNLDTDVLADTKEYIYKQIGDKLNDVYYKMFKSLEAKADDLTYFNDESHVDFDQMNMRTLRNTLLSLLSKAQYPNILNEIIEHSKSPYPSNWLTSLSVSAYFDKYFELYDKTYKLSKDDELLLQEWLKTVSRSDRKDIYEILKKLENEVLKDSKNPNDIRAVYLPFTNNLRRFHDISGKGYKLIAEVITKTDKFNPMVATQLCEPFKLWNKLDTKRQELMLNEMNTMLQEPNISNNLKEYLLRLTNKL
Test: malaria alanyl aminopeptidase activity blockers – biochemical, fluorogenic H-Leu-NHMec substrate, 1536-well (AID 1445);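 also: plate controls were DMSO full reaction for no effect and no enzyme background for full effect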
Conditions: recombinant M1AAP, H-Leu-NHMec fluorogenic kinetic assay; at 30 µM, active compounds read high unless noted

SMILES | inhibition
C=CCn1c(N)cc(=O)nc1SC(C)C(=O)Nc1cccc2ccccc12 (stereo not given) | 14%
COc1cc([N+](=O)[O-])ccc1-c1ccc(/C=N/NC(=O)OC(C)(C)C)o1 | 3.22%
O=C(/C=C/c1ccccc1Cl)N(Cc1ccccc1)C1CCS(=O)(=O)C1 (stereo not given) | 0.49%
Cc1ccc2nc(-c3ccc(NC(=O)CSCC(=O)O)cc3)sc2c1 | 7.29%
COc1ccc(NS(=O)(=O)c2cccc(-c3nnc4n3CCCCC4)c2)cc1 | 20%
COc1cccc(C(=O)Nc2cc(C(=O)NCCc3ccccc3)ccc2Cl)c1 | 24.9% (active)
NC1=Nc2cccc3cccc1c23 | 3.4%
COc1ccc([N+](=O)[O-])cc1/C=N/NC(=O)/C(=C\c1cccs1)NC(=O)c1ccccc1 | 4.13%
O=C(/C=C/c1cccc(Br)c1)N1CCN(c2ccccn2)CC1 | 12.4%
CCN(CC)CCCNC(=O)C(C)n1c2ccccc2c2nc(=O)cc(C)n21 (stereo not given) | 3.31%
S=c1[nH]c(-c2ccccc2)cn1/N=C/c1cccnc1 | 1.39%
CC(=O)Nc1ccc(NC(=O)C2CCCN2C(=O)Nc2ccc(F)c([N+](=O)[O-])c2)cc1 (stereo not given) | 2.21%
Cc1cccc2c1Sc1ccccc1CC2=O | 7.62%
CCN1C(=O)[C@H]2[C@H]3[C@H](O)[C@H](O)C/C(=N\O[C@H](C)c4cn([C@H](CO)Cc5ccccc5)nn4)[C@@H]3CC[C@H]2C1=O | -7.3%
CCOP(=O)(O)c1cccc(OCCOCCOc2cccc(P(=O)(O)OCC)c2)c1 | -1.13%
CCc1nc(NCCN)c(C#N)c2c1CSC(C)(C)C2 | -0.7%
O=C(OC1CCOC1=O)c1ccc(Cl)c(S(=O)(=O)N2CCCCC2)c1 (stereo not given) | 1.33%
CC1=CC2=NC(=O)/C(=C/c3coc4ccc(Cl)cc4c3=O)C(=N)N2O1 | 7.94%
COc1ccc(C=O)cc1OS(=O)(=O)c1ccc(NC(C)=O)cc1 | 4.39%
Cc1ccc(C2C=C(c3ccccc3)Nc3nc(N4C(=O)CCC4=O)nn32)cc1 (stereo not given) | 4.75%
CCOC(=O)CSc1nnc(CNC(=O)c2cccs2)n1CCc1ccccc1 | -4.29%
CCN(CC)CCCNc1oc(-c2ccccc2[N+](=O)[O-])nc1C#N | 9.93%
N/C(=N\OC(=O)CCCOc1ccccc1)c1ccc([N+](=O)[O-])cc1 | 6.54%
O=C(COC(=O)c1cc(NS(=O)(=O)c2cccs2)ccc1O)Nc1ccc(F)c(F)c1F | 6.76%

SMILES | inhibition
CN(c1ccccc1C(=O)Nc1ccc(F)c(F)c1)S(C)(=O)=O | 0.14%
O=C(Nn1c(C2CCCCC2)nc2ccccc2c1=O)c1ccc([N+](=O)[O-])cc1 | 2.98%
CCN(Cc1ccncc1)C(=O)CCc1nnc(CCc2ccccc2OC)o1 | -2.71%
CCOc1ccccc1NC(=O)CSc1nc2nc(-c3cccs3)cc(C(F)(F)F)c2c(=O)[nH]1 | 3.01%
O=C(Nc1scc(-c2ccccc2)c1C(=O)O)c1ccco1 | 13.6%
COc1ccc2[nH]c(=O)c(CN(C3CCCCC3)C(c3nnnn3Cc3ccco3)C(C)C)cc2c1 (stereo not given) | 23.7% (active)
O=C(c1nc2ccccn2c1CN1CCC(Cc2ccccc2)CC1)N1CCCC1 | 5.48%
O=S(=O)(Nc1cccnc1)c1cc(Cl)ccc1Cl | 25.4% (active)
COC(=O)CC(N)c1ccc(Br)cc1 (stereo not given) | 3.11%
Cc1cc(-c2n[nH]c(=S)n2/N=C/C=C/c2ccccc2)n[nH]1 | 16.6%
CC(C)Cn1c(CN2C(=O)c3ccccc3C2=O)nc2ccccc2c1=O | -3.16%
COC(=O)c1ccc(-c2ccc(/C=N/N3C(=O)C4C5C=CC(C6CC56)C4C3=O)o2)cc1 (stereo not given) | 4.36%
CCOC(=O)CSc1nnc(Cc2ccccc2)n1CC1CCCO1 (stereo not given) | 4.73%
COC(=O)c1cn(-c2ccccc2)c(=O)c2ccccc12 | 0.56%
COc1ccc(C2=NN(C(=O)CCC(=O)O)C(c3cccs3)C2)cc1 (stereo not given) | 6.04%
CCC(CC)NC(=O)c1cccc(Br)c1 | 4.75%
COc1ccc2cc1Oc1ccc(cc1)C[C@H]1c3c(cc4c(c3Oc3cc5c(cc3OC)CCN(C)[C@@H]5C2)OCO4)CCN1C | 2.7%
O=C(Nc1ccc(N2CCCCCC2)cc1)c1ccccc1Cl | -5.82%
COc1ccc(Cn2nnc3c(=O)[nH]c(C(=O)NCCc4ccc(F)cc4)nc32)cc1OC | 24.5% (active)
COc1ccccc1/C=C1\SC(=S)N(N2C(=O)CCCC2=O)C1=O | 3%
O=C(O)CSc1nc(-c2ccccc2)nc2c1oc1ccccc12 | 8.15%
N#Cc1cn(CC(=O)N2CCCc3ccccc32)c2ccccc12 | 9.27%
Clc1ccc(/C=N\Nc2ccccc2)cc1 | 4.31%
Nc1nonc1-c1nc2ccccc2n1CC(=O)O | 11.2%

SMILES | inhibition
COc1cccc(OC)c1C(=O)Nn1c(C2CCC2)nc2ccccc2c1=O | 1.68%
Cc1oc2c(C)c3oc(=O)c4c(c3cc2c1C)CCC4 | 9.19%
CCN(CC)C(=O)C1CCCN(Cc2ccc(OC)c(C)c2)C1 (stereo not given) | -5.17%
O=C(N/N=C(\Cc1ncc[nH]1)c1ccccc1)c1ccccc1 | 19.5%
O=C(NNC(=O)c1ccc2ccccc2c1O)c1ccccc1Cl | 25.2% (active)
O=C(NCc1ccc(Cl)cc1)C1CCN(S(=O)(=O)c2ccccc2)CC1 | 11.8%
COc1cc(/C=C/C(=O)O)cc(S(=O)(=O)Nc2ccc(F)cc2)c1OC | 5.47%
Cc1ccc(C(=O)NCc2ccc(Cl)c(Cl)c2)o1 | 7.75%
c1ccc(CSCc2cn3ccccc3n2)cc1 | -5.43%
COC(=O)N/N=C/c1cc([N+](=O)[O-])cc(Br)c1O | 19.9%
NC(=O)CSc1nnc(-c2cccs2)n1Cc1ccco1 | 8.05%
O=C(C1CCCCC1)N1CCCn2c1nc1ccccc12 | 26.8% (active)
CSc1nc2c(c(=O)n1C)SC(C)C2 (stereo not given) | 1.34%
FC(F)(F)c1ccccc1CN1CCN(C2CCCCCC2)CC1 | 3.5%
Nc1ccc2nc(-c3ccccc3)sc2c1 | 33.2%
CCOc1cc(CNc2ccccc2)cc(Br)c1OCc1ccccc1F | 6.06%
Cc1cccc(NC(=O)C(NS(=O)(=O)c2ccc3c(c2)CCC(=O)N3)c2ccccc2)n1 (stereo not given) | 2.64%
CCC1=NN2C(=N)/C(=C\c3ccc(SCc4ccco4)o3)C(=O)N=C2S1 | 7.98%
O=C(NN1C(=O)/C(=C/c2cccs2)SC1=S)c1ccncc1 | 20.6%
Cc1cc(C(=O)N/N=C/c2cc(Cl)cc([N+](=O)[O-])c2O)c2ccccc2n1 | 30.4%
O=C(COc1cc(F)ccc1[N+](=O)[O-])Nc1ccc(N2CCOCC2)cc1 | 1.97%
Cc1ccc(S(=O)(=O)NC(=O)NCCCCNC(=O)NS(=O)(=O)c2ccc(C)cc2)cc1 | 0.51%
CCOC(=O)c1cc(C(=O)c2ccccc2O)cn2c(=O)c3c(C)c(C)sc3nc12 | 13.9%
O=c1c(-c2ccc3c(c2)OCCO3)c(C(F)(F)F)oc2cc(O)cc(O)c12 | 24.6% (active)

SMILES | inhibition
O=C(O)CCC(=O)N(Cc1cccnc1)Cc1cccc(F)c1 | 6.62%
CCOc1ccc(NC(=O)CN(C)C(=O)C2CCCC2)cc1OCC | 8.15%
CCc1nnc(NC(=O)CN2CCN(C(=O)c3ccccc3)CC2)s1 | 5.2%
CC1(CC(=O)N/N=C/c2cc(Br)c(O)cc2O)OCCO1 | 31.5% (active)
COC(=O)[C@@H](NC(=O)NC(C)CCc1ccccc1)C(C)C (stereo not given in full) | 23.4% (active)
COc1cc(C(N)=O)cc(Br)c1OC | 23.4% (active)
CCC(=O)c1ccc(N2CCN(S(=O)(=O)c3ccccc3)CC2)c(F)c1 | -2.32%
Oc1ccc(N=Nc2n[nH]c(-c3ccc(Cl)cc3)n2)cc1 | 26.6% (active)
O=C(N/N=C/c1cccc([N+](=O)[O-])c1)C1COc2ccccc2O1 (stereo not given) | -7.31%
Cc1cccc(C(=O)NNC(=O)c2ccc(Cl)cc2)c1O | 27.7% (active)
Cc1nc(NC2=NCN(CCCN3CCOCC3)CN2)nc2c(C)cccc12 | 29.4% (active)
O=C(C(=O)N1CCN(c2cccc(Cl)c2)CC1)c1c[nH]c2ccccc12 | 2.96%
N#CC1=C(N)C2=CCCC[C@H]2[C@H](c2ccc(Br)cc2)C1(C#N)C#N | 1.37%
COc1ccc(C=C2C(=O)c3ccccc3C2=O)cc1O | 13.7%
O=C(NC1CCN(C(=O)NC2CCCCC2)CC1)c1ccco1 | 11.5%
CCOc1cc(C(N)=O)cc(Br)c1OC | -3.95%
NC(=S)N/N=C/c1ccc(-c2ccc([N+](=O)[O-])cc2)o1 | -0.83%
CCN(CC)C(=O)c1sc2nc(-c3cccs3)cc(-c3cccs3)c2c1N | 7.47%
O=C(O)c1cc(-c2ccc(/C=N/Nc3ccc(Cl)cc3)o2)ccc1Cl | 16.9%
COc1ccccc1C(=O)Nc1ccccc1C(=O)N1CCCC1 | 5.88%
CC1=C(C(=O)Nc2ccccn2)C(c2cn(C)nc2C)C2=C(CCCC2=O)N1 (stereo not given) | 9.42%
COc1ccc(-n2c(C)cc(/C=C(\C#N)C(=O)NCc3ccco3)c2C)cc1 | 9.23%
COc1ccccc1NC(=O)c1ccc(-n2cncn2)nc1 | 18.8%
